According to the supplement of paper PMC11732987, “Enantioselective OTUD7B fragment discovery through chemoproteomics screening and high-throughput optimisation” (Communications Chemistry, 2025):

Experiments:
Test in all cases: log2 ratio of Biotin-Ahx-Ub-VS probe labelling (fragment/DMSO); higher = less target engagement (more negative = stronger competition), active = hit call of the paper (q ≤ 0.05, log2 ratio ≤ -1)
Conditions in all cases: compound concentration: 200 uM; treatment time: 3 h
[1] = molecular target: USP34 (UniProt Q70CQ2)
USP34, sequence (Q70CQ2 whole entry, the tested form may be a part): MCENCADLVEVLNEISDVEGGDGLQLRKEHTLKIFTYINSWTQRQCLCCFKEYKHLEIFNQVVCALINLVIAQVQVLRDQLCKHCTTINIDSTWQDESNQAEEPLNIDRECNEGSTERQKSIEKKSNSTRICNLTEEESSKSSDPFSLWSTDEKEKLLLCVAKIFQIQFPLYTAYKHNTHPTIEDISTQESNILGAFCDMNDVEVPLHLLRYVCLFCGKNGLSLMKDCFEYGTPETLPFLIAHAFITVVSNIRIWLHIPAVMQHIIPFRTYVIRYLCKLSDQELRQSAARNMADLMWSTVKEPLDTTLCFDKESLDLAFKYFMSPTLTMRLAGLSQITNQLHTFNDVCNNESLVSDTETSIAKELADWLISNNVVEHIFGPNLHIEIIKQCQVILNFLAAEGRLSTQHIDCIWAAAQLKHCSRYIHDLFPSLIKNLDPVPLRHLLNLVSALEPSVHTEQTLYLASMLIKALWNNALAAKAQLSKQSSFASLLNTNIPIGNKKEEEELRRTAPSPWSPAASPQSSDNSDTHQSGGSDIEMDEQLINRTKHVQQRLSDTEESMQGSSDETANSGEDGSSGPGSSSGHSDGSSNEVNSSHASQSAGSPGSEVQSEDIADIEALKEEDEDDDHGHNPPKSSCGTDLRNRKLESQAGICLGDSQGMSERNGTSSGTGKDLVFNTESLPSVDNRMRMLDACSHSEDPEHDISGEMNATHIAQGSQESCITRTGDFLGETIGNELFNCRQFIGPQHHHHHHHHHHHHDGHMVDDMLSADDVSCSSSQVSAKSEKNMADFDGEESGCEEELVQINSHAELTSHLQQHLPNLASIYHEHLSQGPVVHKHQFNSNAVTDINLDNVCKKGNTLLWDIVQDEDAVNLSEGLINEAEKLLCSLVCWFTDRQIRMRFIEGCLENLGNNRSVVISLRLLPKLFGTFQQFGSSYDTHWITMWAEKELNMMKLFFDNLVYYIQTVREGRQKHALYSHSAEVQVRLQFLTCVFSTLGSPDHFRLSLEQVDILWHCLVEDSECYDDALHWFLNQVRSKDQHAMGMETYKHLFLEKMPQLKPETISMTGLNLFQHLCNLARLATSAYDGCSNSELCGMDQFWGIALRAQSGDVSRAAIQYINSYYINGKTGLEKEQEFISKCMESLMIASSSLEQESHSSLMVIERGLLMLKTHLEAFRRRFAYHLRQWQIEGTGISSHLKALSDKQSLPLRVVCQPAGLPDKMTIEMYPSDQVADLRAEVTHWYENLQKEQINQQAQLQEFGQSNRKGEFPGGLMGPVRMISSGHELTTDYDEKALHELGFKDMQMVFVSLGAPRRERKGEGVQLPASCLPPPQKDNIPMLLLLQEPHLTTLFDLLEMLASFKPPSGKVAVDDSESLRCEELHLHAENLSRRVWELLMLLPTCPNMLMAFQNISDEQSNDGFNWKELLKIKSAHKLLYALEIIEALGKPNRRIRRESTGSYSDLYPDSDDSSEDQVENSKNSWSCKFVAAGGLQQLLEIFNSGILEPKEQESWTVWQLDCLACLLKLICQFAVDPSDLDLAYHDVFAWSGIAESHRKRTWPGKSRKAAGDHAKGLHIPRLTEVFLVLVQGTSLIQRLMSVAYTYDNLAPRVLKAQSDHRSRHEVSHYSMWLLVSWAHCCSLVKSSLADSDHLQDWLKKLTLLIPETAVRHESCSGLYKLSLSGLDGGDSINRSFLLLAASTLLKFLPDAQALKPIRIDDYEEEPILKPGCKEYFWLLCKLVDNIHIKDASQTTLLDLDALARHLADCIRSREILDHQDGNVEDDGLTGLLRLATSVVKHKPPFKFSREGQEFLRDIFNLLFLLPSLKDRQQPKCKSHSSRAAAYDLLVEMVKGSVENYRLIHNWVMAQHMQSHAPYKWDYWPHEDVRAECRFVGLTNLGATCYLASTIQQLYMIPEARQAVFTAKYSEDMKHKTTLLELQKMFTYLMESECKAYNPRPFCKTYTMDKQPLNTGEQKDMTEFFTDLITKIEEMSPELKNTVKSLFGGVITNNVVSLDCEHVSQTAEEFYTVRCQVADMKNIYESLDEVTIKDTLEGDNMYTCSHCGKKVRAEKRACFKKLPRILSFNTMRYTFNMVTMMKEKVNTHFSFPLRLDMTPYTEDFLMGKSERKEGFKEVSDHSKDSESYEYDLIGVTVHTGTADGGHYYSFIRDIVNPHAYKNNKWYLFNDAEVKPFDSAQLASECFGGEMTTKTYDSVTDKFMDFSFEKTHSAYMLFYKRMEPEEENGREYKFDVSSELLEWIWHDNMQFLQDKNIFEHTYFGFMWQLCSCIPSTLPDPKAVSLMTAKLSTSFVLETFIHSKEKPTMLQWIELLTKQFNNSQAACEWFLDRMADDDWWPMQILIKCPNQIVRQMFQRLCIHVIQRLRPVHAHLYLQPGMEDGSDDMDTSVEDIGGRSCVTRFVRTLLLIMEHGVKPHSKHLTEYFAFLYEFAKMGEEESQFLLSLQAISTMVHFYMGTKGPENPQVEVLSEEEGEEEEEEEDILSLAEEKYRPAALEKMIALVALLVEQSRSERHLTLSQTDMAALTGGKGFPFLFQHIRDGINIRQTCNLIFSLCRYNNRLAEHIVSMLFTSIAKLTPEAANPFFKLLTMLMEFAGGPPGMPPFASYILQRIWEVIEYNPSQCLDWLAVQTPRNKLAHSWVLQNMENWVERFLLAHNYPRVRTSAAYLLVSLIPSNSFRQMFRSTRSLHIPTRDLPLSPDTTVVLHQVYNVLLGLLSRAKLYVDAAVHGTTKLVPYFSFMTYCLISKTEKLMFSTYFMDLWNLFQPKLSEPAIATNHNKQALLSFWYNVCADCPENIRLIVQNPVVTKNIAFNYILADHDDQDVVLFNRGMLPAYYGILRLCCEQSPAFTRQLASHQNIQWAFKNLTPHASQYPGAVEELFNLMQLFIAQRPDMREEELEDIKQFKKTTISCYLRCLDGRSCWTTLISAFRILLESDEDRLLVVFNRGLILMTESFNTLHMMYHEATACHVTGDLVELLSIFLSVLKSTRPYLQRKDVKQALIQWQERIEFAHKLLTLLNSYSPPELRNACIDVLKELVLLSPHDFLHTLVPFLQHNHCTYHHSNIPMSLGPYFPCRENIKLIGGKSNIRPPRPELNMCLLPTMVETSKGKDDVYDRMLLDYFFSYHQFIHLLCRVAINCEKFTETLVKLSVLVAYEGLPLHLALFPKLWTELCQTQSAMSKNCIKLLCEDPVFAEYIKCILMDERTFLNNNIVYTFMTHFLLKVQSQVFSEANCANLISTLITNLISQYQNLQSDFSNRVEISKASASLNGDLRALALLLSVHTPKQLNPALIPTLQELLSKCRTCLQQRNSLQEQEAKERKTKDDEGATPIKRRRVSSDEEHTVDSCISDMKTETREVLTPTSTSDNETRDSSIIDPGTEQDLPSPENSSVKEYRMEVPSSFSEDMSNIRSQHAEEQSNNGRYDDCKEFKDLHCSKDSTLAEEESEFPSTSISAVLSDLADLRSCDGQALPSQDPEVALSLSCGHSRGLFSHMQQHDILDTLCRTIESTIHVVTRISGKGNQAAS
In short: (§1)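 Labelling with Biotin-Ahx-Ub-VS (0.5 µM final, 1 h) followed a 3 h triplicate treatment of HEK293T lysate (495 µg per sample, Tris/CHAPS/IGEPAL buffer with protease inhibitors) with fragment at 200 µM or vehicle. Labelled DUBs were NeutrAvidin-enriched, digested with LysC and trypsin, and run by diaPASEF LC-MS/MS. The values, average log2 fragment/vehicle ratios by unpaired t-test, come from global-median-normalised Spectronaut label-free quantities. Proteins with ≥2 unique peptides were used.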

[2] = molecular target: T1, USP36 (UniProt Q9P275)
T1 sequence (whole entry): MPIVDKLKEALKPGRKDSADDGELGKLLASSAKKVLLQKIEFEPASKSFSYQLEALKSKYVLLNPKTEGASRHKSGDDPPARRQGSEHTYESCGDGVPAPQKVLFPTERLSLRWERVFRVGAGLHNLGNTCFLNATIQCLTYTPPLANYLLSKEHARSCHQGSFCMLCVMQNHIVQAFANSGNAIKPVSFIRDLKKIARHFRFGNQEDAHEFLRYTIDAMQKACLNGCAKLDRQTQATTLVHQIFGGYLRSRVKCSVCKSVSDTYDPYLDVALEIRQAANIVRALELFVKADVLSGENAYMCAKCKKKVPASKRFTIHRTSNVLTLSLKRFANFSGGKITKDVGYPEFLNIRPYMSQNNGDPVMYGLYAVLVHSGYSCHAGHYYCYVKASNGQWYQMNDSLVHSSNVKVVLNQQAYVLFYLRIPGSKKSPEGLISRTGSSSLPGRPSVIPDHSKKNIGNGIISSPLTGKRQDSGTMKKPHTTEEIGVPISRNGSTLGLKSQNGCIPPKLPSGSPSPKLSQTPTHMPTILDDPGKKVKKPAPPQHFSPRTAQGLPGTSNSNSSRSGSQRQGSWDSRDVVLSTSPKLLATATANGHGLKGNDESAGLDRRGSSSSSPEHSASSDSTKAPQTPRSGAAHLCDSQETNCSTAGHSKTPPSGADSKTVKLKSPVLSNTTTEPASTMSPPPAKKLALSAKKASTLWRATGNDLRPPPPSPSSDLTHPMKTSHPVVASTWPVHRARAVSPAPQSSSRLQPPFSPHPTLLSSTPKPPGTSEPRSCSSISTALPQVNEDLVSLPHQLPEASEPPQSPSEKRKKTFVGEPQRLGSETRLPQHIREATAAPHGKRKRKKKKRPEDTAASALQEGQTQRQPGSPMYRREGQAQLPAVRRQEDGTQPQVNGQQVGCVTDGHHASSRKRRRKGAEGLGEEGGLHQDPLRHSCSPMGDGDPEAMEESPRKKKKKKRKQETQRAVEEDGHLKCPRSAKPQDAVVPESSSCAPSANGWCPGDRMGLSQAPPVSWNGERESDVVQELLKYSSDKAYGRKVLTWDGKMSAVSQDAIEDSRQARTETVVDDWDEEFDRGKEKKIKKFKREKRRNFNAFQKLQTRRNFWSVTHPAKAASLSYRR
In short: as §1

[3] = molecular target: T2, USP38 (UniProt Q8NB14)
T2 sequence (whole entry): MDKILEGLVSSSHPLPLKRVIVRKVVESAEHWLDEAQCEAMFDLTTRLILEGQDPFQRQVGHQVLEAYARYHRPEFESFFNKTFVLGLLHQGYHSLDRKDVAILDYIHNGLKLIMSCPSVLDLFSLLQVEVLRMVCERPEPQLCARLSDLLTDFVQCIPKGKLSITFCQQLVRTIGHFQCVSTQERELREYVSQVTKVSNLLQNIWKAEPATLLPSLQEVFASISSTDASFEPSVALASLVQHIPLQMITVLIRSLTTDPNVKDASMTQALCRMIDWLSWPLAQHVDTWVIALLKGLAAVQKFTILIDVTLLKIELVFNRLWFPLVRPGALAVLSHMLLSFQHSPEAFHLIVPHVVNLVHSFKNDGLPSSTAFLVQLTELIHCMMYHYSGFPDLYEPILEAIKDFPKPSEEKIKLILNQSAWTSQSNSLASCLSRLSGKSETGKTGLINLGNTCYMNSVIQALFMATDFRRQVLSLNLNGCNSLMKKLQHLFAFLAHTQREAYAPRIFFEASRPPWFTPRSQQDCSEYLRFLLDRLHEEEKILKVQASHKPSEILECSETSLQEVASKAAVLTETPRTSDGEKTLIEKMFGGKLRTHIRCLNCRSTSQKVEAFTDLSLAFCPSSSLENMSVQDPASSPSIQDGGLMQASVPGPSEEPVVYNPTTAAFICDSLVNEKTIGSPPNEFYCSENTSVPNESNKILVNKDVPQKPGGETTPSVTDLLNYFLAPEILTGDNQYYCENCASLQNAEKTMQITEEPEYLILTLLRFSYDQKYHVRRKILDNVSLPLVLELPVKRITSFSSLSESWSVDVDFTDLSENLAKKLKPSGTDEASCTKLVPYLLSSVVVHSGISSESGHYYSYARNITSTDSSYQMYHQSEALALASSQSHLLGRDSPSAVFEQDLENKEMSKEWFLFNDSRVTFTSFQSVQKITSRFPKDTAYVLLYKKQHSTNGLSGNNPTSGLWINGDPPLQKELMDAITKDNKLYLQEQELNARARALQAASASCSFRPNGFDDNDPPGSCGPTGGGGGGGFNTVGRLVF
In short: as §1

[4] = molecular target: T3, USP39 (UniProt Q53GS9)
T3 sequence (whole entry): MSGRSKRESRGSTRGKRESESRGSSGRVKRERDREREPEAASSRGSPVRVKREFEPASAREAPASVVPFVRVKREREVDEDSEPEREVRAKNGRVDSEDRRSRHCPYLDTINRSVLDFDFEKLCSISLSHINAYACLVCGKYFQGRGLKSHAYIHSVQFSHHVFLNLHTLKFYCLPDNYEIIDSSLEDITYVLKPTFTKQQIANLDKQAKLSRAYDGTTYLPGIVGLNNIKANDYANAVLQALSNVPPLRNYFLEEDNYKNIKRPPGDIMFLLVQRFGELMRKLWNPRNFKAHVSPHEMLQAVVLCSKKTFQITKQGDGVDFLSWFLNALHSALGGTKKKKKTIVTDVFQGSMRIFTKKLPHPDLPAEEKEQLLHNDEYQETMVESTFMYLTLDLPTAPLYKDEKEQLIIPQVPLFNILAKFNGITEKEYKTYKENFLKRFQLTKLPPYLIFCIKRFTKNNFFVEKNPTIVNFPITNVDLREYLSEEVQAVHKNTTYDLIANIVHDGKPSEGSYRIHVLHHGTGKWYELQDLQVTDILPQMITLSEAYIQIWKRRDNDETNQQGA
In short: as §1

[5] = molecular target: T4, USP4 (UniProt Q13107)
T4 sequence (whole entry): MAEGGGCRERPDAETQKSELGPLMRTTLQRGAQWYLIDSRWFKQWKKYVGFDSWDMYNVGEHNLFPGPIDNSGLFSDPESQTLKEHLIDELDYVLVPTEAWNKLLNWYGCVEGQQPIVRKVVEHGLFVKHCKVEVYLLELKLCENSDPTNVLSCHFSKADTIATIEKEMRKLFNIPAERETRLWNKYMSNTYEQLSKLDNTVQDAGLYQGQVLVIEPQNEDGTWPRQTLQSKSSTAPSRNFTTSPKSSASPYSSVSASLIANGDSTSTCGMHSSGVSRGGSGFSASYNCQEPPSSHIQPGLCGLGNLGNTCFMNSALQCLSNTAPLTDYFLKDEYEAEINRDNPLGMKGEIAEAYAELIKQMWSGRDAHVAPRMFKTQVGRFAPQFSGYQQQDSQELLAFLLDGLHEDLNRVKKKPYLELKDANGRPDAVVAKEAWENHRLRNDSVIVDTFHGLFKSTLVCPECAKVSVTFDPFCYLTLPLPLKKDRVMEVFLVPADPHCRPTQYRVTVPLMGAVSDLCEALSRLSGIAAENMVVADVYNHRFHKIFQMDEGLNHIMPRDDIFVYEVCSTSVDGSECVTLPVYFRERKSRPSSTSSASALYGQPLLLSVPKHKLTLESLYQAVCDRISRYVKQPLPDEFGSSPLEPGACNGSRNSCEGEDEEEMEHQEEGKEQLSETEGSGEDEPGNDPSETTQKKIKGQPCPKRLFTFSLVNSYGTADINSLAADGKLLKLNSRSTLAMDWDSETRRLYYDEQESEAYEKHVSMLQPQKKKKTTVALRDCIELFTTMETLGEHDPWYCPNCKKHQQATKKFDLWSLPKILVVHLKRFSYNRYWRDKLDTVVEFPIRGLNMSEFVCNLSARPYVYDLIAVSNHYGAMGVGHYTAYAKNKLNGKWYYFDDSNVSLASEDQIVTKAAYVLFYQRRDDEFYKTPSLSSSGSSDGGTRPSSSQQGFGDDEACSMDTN
In short: as §1

Measured: log2 ratio of Biotin-Ahx-Ub-VS probe labelling

Cl.Cn1cnc2cc(CNC(=O)CCl)ccc21
inactive: [1] -0.0912 | [2] -0.188 | [3] -0.21 | [4] -0.337 | [5] -0.0327
